Data on eight molecules can be found in PubChem BioAssay (NCI).

Test systems include DU-145 prostate; K-562 leukemia; MALME-3M melanoma; MDA-MB-231 breast; RXF 393 renal; SF-268 CNS; SF-295 CNS; SF-539 CNS; UACC-257 melanoma; M14 melanoma; HCT-15 colon; HT29 colon; SNB-75 CNS; SNB-19 CNS; PC-3 prostate; SK-MEL-5 melanoma; UACC-62 melanoma; LOX IMVI melanoma; SK-MEL-28 melanoma; U251 CNS.
Test in all cases: NCI-60 one-dose screen, 48 h (100 = growth as untreated, 0 = no growth, -100 = all killed)
Common to all, as to conditions: 10 µM unless noted

Compounds without any hit were thinned out: in the full panel of roughly 83,000, 20% have a hit.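 The test compound was applied at a single concentration to cells in 96-well plates for 48 hours, and percent growth was recorded.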 Values without a mark were called inactive. The source made the active and inactive calls. The calls were made as follows: active = growth percent below 10; inactive = the rest.

Consider `c1coc(CNc2c3ccccc3nc3ccccc23)c1`, for which the growth was 76% with DU-145 prostate; 44.7% in the assay with K-562 leukemia; 90.4% with MALME-3M melanoma; 60.5% in the assay with MDA-MB-231 breast; 61.5% in the assay on RXF 393 renal; 85.7% with SF-268 CNS. The growth in the assay with SF-295 CNS is 53.9%; in the assay on SF-539 CNS, 65.9%; in the assay on UACC-257 melanoma, 81.7%; with M14 melanoma, 79.7%; in the assay with HCT-15 colon, 44.2%; in the assay with HT29 colon it was 35.1%. In addition, the growth is 81.5% with SNB-75 CNS; 62.8% with SNB-19 CNS; 67% with PC-3 prostate; 84.3% with SK-MEL-5 melanoma; 66.1% in the assay on UACC-62 melanoma; 37.1% with LOX IMVI melanoma. For the same molecule, in the assay with SK-MEL-28 melanoma, the growth was 97.7%.

Regarding `COC(=O)[C@@H](Cc1c[nH]c2ccccc12)NC(=O)/C=C/c1ccccc1`, the growth in the assay with DU-145 prostate is 12%; in the assay with K-562 leukemia, 15.9%; in the assay on MALME-3M melanoma, 35.1%; in the assay with MDA-MB-231 breast it was 37.7%; with RXF 393 renal, -25.6% (active); with SF-268 CNS, 42.9%. Also, the growth with SF-295 CNS is -1.2% (active); with SF-539 CNS it was -66.8% (active); with M14 melanoma, -37.5% (active); in the assay with HCT-15 colon it was 13.7%; with HT29 colon, 85.5%; in the assay with SNB-75 CNS, 15.3%. The growth was 46.4% in the assay with SNB-19 CNS; 14.2% in the assay with U251 CNS; 18.7% in the assay with PC-3 prostate; 31.4% with SK-MEL-5 melanoma; 44.1% in the assay on UACC-62 melanoma; 38.3% in the assay on LOX IMVI melanoma. Also, the growth in the assay on SK-MEL-28 melanoma was 44.3%.

For the molecule `Cc1cccc2nc3ccccc3c(Nc3ccc(NS(C)(=O)=O)cc3)c12`, the growth in the assay with DU-145 prostate is 23.1%; in the assay on K-562 leukemia it was 35.1%; with MALME-3M melanoma, 40.4%; with MDA-MB-231 breast, 72.9%; in the assay on RXF 393 renal it was 55.4%; with SF-268 CNS, 57.9%. The growth was 21.6% in the assay with SF-295 CNS; 39.6% in the assay on SF-539 CNS; 70.7% with M14 melanoma; 37.2% in the assay on HCT-15 colon; 46% in the assay with HT29 colon; 68.3% in the assay on SNB-75 CNS. Besides, the growth with SNB-19 CNS was 59.7%; in the assay on U251 CNS it was 15.8%; with PC-3 prostate, 66.7%; with SK-MEL-5 melanoma it was 48.3%; with UACC-62 melanoma, 63.4%; in the assay on LOX IMVI melanoma it was 33.8%. Further, the growth with SK-MEL-28 melanoma is 73%.

For the molecule `COC(=O)[C@H](Cc1cn(C)cn1)NC(=O)[C@H](CC(C)C)NC(=O)Nc1cc(C(F)(F)F)cc(C(F)(F)F)c1`, the growth in the assay on DU-145 prostate is -100% [100 µM] (active); in the assay on K-562 leukemia it was -65.4% [100 µM] (active); in the assay with MALME-3M melanoma it was -93.5% [100 µM] (active); in the assay on MDA-MB-231 breast, -94% [100 µM] (active); in the assay with RXF 393 renal, -89.3% [100 µM] (active); in the assay with SF-268 CNS it was -92.8% [100 µM] (active). Besides, the growth with SF-295 CNS is -96.5% [100 µM] (active); in the assay on M14 melanoma it was -95.2% [100 µM] (active); with HCT-15 colon, -96.6% [100 µM] (active); in the assay on HT29 colon it was -89.6% [100 µM] (active); in the assay on SNB-75 CNS, -100% [100 µM] (active); with SNB-19 CNS, -97.9% [100 µM] (active). The growth is -95.4% [100 µM] (active) with SK-MEL-5 melanoma, -99.3% [100 µM] (active) with UACC-62 melanoma, -86.6% [100 µM] (active) in the assay with LOX IMVI melanoma and -100% [100 µM] (active) in the assay with SK-MEL-28 melanoma.

For the molecule `CCCCCc1c(C)[nH]c(/C=C2\N=C(c3ccc[nH]3)C=C2Oc2ccc(OC)cc2)c1C`, the growth in the assay on DU-145 prostate was -59.2% [100 µM] (active); in the assay with K-562 leukemia, -14.6% [100 µM] (active); in the assay with MALME-3M melanoma it was -75.4% [100 µM] (active); in the assay on MDA-MB-231 breast, -71.2% [100 µM] (active); with RXF 393 renal, -68.3% [100 µM] (active); with SF-268 CNS it was -83.5% [100 µM] (active). The growth in the assay on SF-295 CNS is -82.1% [100 µM] (active); with M14 melanoma, -94.7% [100 µM] (active); with HCT-15 colon, -93.8% [100 µM] (active); in the assay with HT29 colon, -64% [100 µM] (active); with SNB-75 CNS it was -91.6% [100 µM] (active); in the assay with SNB-19 CNS, -83.1% [100 µM] (active). The growth in the assay on PC-3 prostate was -25.7% [100 µM] (active); in the assay on UACC-62 melanoma, -93.5% [100 µM] (active); in the assay with LOX IMVI melanoma, -71.9% [100 µM] (active); in the assay on SK-MEL-28 melanoma, -86.9% [100 µM] (active).

Consider `ClC1=NC(Cl)C(Cl)=N/C1=N\c1ncn[nH]1` (stereo not drawn), for which the growth in the assay with DU-145 prostate was -78.9% (active); in the assay on K-562 leukemia it was -48% (active); with MALME-3M melanoma it was -64.3% (active); in the assay on MDA-MB-231 breast, 72.7%; in the assay with RXF 393 renal, -64.6% (active); in the assay with SF-268 CNS, 33.8%. Further, the growth is 101% in the assay with SF-295 CNS; 67.5% in the assay on SF-539 CNS; 39.2% in the assay on M14 melanoma; -71.9% (active) in the assay with HCT-15 colon; -62.8% (active) in the assay with HT29 colon; 68.9% in the assay with SNB-75 CNS. Further, the growth in the assay with SNB-19 CNS is 111%; in the assay on U251 CNS it was -50.5% (active); in the assay with PC-3 prostate, 20.3%; in the assay on SK-MEL-5 melanoma it was 74.1%; in the assay on UACC-62 melanoma, 83.6%; with LOX IMVI melanoma, -50.7% (active). In the assay on SK-MEL-28 melanoma, the growth is 15.1%.

For `CN(C)c1ccc(/C=C\c2cccc[n+]2C)cc1`, the growth in the assay on DU-145 prostate is 70.1%; in the assay on K-562 leukemia, 21%; in the assay on MALME-3M melanoma it was 57.4%; with MDA-MB-231 breast, 73.4%; in the assay on RXF 393 renal, 86.6%; in the assay on SF-268 CNS it was 26.7%. Also, the growth was 19% with SF-295 CNS; 58.9% with SF-539 CNS; 31.7% in the assay with UACC-257 melanoma; 69.6% in the assay on M14 melanoma; 104% in the assay with HCT-15 colon; 34.4% in the assay on HT29 colon. Besides, the growth with SNB-75 CNS is 70.1%; in the assay with SNB-19 CNS it was 31.8%; with PC-3 prostate, 11%; with SK-MEL-5 melanoma, 24.2%; with UACC-62 melanoma, 81.3%; in the assay with LOX IMVI melanoma it was 50%. Also, the growth in the assay on SK-MEL-28 melanoma is 56.6%.

`c1ccc(CCn2cccc2)nc1`: the growth in the assay with DU-145 prostate is 104%; in the assay with K-562 leukemia, 98.6%; in the assay with MALME-3M melanoma, 114%; in the assay with MDA-MB-231 breast, 94.9%; in the assay with RXF 393 renal, 116%; in the assay with SF-268 CNS it was 96.5%. The growth is 114% with SF-295 CNS; 106% with SF-539 CNS; 108% in the assay with UACC-257 melanoma; 106% in the assay on M14 melanoma; 119% in the assay on HCT-15 colon; 114% in the assay on HT29 colon. For the same molecule, the growth in the assay on SNB-75 CNS is 95.1%; in the assay on SNB-19 CNS it was 105%; with UACC-62 melanoma, 97.9%; in the assay on LOX IMVI melanoma, 98.6%.
